Only some compounds are listed: those with a hit (about 7.3% of all), similar ones and a draw of the others.
SMN2 splice enh: SMN2 splice variant enhancement | HEK293 SMN2-luciferase splicing reporter, luminescence, 30-36 h | Potency, µM (doses to about 46.1 µM), for the others: at the highest dose activity change, positive = activation, hits mostly activators | AID 1458 | hit rate 2.8% among 210,000; further: % of control where 0% means no effect; nearly all actives have a fitted effect of over 55% in size
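HEK293 cells carry an SMN2 minigene-luciferase reporter in which exon 7 inclusion puts luciferase in frame. Cells were seeded at 2000 cells/well, attached for 10-12 hours, then exposed to compounds for 30-36 hours at 37C before ONE-Glo luminescence.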
Luc counter: Kinase-Glo luciferase inhibition (counter-screen) | Q27757 | Kinase-Glo luciferase, ATP luminescence, 8 min | Potency, µM (highest dose often 38.3 µM), without a hit: at the top dose activity change, negative = inhibition, hits mostly inhibitors | hit rate 0.28% among 200,000 | AID 1379; further: on the % scale 0 is the no-effect control and ±100 the full control effect; nearly all actives have a fitted effect of over 60% in size
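Substrate mix (final 50 mM imidazole pH 7.2, 50 mM KCl, 7 mM MgCl2, 10 uM ATP, 0.01% Tween 20, 0.05% BSA) plus pin-tool compound, then Kinase-Glo detection mix; 8 min ambient, luminescence read.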
FLuc modulator: inhibits or activates purified firefly luciferase, miR-21 counter-screen | hit rate 6.9% among 360,000 | AID 588342 | Potency, µM (doses to about 57.5 µM), for the others: top-dose activity change, negative = inhibition, hits mostly inhibitors | purified FLuc, Km substrates, luminescence inhibition | P08659;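 further: plate controls were vehicle for no effect and reference inhibitor for full effect; nearly all actives have a fitted effect of over 55% in size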
Target sequence (P08659 whole entry, looked up): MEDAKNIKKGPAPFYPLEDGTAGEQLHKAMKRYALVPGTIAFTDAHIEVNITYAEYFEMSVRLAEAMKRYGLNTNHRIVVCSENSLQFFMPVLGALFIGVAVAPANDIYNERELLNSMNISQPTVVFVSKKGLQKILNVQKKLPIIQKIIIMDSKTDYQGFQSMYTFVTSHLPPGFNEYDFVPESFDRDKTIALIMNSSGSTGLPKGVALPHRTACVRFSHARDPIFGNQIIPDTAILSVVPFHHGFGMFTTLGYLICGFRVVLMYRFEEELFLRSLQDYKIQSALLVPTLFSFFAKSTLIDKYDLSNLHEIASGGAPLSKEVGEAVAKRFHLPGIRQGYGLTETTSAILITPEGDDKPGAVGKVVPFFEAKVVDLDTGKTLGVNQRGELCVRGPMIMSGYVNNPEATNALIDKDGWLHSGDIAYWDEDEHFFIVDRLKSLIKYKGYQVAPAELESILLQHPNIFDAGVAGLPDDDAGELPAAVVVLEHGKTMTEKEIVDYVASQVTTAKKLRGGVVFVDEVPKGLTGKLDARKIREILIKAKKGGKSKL
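Purified P. pyralis luciferase, 10 nM final, with Km-level 10 uM D-luciferin and 10 uM ATP in 50 mM Tris acetate pH 7.5, 10 mM Mg acetate, 0.01% Tween-20, 0.05% BSA; 6-point qHTS titration about 60 µM downward; luminescence read.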
ELG1 genotoxic: induces genotoxicity in HEK293T cells with luciferase-tagged ELG1; Potency, µM (top dose mostly 46 µM), inactives show top-dose activity change, positive = activation, actives largely listed as activators; HEK293T ELG1-luciferase reporter, luminescence, 16 h; hit rate 1.3% among 330,000; further: % of control where 0% means no effect; nearly all actives have a fitted effect of over 60% in size
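Screening used a luciferase reporter fused to human ELG1 in HEK293T cells. Luminescence was read on a CCD plate imager after 16 hr exposure and 30 min ONE-Glo incubation.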
NPC1 prom act: NPC1 promoter activation; hit rate 2.4% among 320,000; AID 485313; Huh7 NPC1 promoter luciferase reporter, 24 h; Potency, µM (doses to about 9.22 µM), for inactives: top-dose activation, actives largely listed as activators; further: % of control where 0% means no effect; nearly all actives have a fitted effect of over 60% in size
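Readout is luciferase luminescence, reflecting NPC1 promoter activation in stably transfected Huh7 cells after 24 h compound exposure at 37 °C in reduced-serum medium with 10% FBS.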
Rab9 prom act: activates the Rab9 promoter. AID 485297. Potency, µM (doses to about 9.22 µM), without a hit: at the highest dose activation, negative = inhibition, usual class: activators. hit rate 2.8% among 320,000. Huh7 Rab9 promoter-luciferase reporter, luminescence, 24 h; further: % of control where 0% means no effect; nearly all actives have a fitted effect of over 60% in size
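Cell-based reporter: Huh7 stable for Rab9 promoter-driven luciferase, plated in reduced-serum medium with 10% FBS at 1500 cells/well, compound-treated 24 h at 37 °C, luminescence read after 10 min reagent.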
An asterisk follows results filed as active; ? = inconclusive; . = not tested or not shown; ! = a repeat was not active; [ ] = remark or other dose. The call rests on the fitted dose curve; in most records, active means well fitted curve in the direction sought with a large enough effect; inconclusive means small, poorly fitted or top-dose-only effect, or another doubt; inactive means no such curve, though single readings can be large; an effect the other way counts as inactive or inconclusive. Potency means the concentration at half of the fitted maximal effect.

SMILES | SMN2 splice enh | Luc counter | FLuc modulator | ELG1 genotoxic | NPC1 prom act | Rab9 prom act
COc1cc(OC)c(-c2nc(-c3ccncc3)no2)cc1OC | . | . | -1.1% | -2.8% | -0.1% | 1.8%
Cc1ccc(NC(=O)C(=O)NCC2CCCO2)cc1C (stereo not drawn) | 11.2µM* | -1.0% | ? | 8.2µM* | 2.82µM* | 1.26µM*
Cc1cc(NC(=O)c2ccc3[nH]c(C)c(C)c3c2)ccn1 | . | . | 15.1µM* | -5.4% | -0.3% | -0.7%
CC1CCCCC12NC(=O)N(CC(=O)NC(=O)Nc1ccc3c(c1)OCCO3)C2=O (stereo not drawn) | 12.6µM* | -2.6% | 10.7µM* | ? | 2.82µM* | 3.55µM*
Cn1ccnc1C(=O)c1cc(=O)c2ccccc2o1 | -3.0% | -19.9% | ? | ? | 15.8% | ?
CCOc1ccc(N2CC(c3nc4ccccc4n3CCOc3ccc(CC)cc3)CC2=O)cc1 (stereo not drawn) | -9.8% | . | -2.4% | . | . | .
CCC(=O)Nc1ccc(-c2nc3ncccc3o2)cc1C | ? | . | -17.8% | . | . | .
NC(=O)c1sc2nc3c(c(-c4cccnc4)c2c1N)CCC3 | -21.5% | -3.0% | -2.7% | -10.3% | -2.0% | -4.0%
O=C(O)c1cccc(Nc2ccnc(Nc3cccc(C(=O)O)c3)n2)c1 | . | . | 6.01µM* | ? | ? | ?
O=C(CNC(=S)NC(=O)c1ccccc1)c1ccccc1 | ? | -1.5% | 16.9µM* | 15.7% | 15.0% | 6.2%
COc1ccc(/C=C2\OC(=O)c3c(OC)cccc32)cc1OC | ? | -10.3% | 1.07µM* | ? | 2.82µM* | 2.82µM*
Cc1ccc(C)c(NC(=O)c2sc(Cl)nc2C)c1 | 9.4% | -2.6% | -3.7% | -3.9% | 1.5% | 1.3%
COc1ccc(/C=C/C(=O)NNc2cc(=O)n(C)c(=O)n2C)cc1OC | . | . | 2.8% | -0.2% | -4.6% | 0.3%
Cc1ccc2nc(NC(=O)c3ccc(-c4nc5ccccc5s4)s3)sc2c1 | 15.1% | -4.1% | 13.5µM* | 16.4µM* | -2.1% | -3.8%
CC(C)[C@H](NS(=O)(=O)c1ccccc1)C(=O)OCC(=O)Nc1ccc2c(c1)OCO2 | -4.1% | -0.7% | 0.3% | -0.4% | -0.4% | -3.2%
N#CC1=C2SCN(c3ccccc3)CN2C(=O)CC1c1c(Cl)cccc1Cl (stereo not drawn) | 9.9% | 0.3% | 10.7µM* | 0.4% | -1.1% | -0.4%
O=[N+]([O-])c1cccc(CSc2nnc3ccccn23)c1 | 1.8% | -2.7% | 6.2% | 3.5% | -4.1% | 0.5%
O=S(=O)(Nc1cccc(-n2cnnn2)c1)c1cc(Cl)ccc1Cl | . | . | -0.1% | -0.3% | 1.3% | -0.4%
CCOc1ccc2nc(SCC(=O)c3cccs3)sc2c1 | ? | -1.0% | 2.69µM* | 14.6µM* | 2.51µM* | 2.82µM*
COC(=O)c1ccccc1NC(=O)N1CCc2ccc(NC(=O)c3ccccn3)cc2C1 | . | . | 0.9% | -3.9% | -0.7% | 3.0%
CCOc1ccc2nc(N3CCCC(C(=O)NCCCN4CCOCC4)C3)sc2c1 (stereo not drawn) | 12.6µM* | 1.7% | 13.5µM* | ? | 21.5% | 29.6%
Cc1c(C(=O)N/N=C/c2ccc(O)c(Br)c2)sc(N)c1C#N | ? | -2.0% | 13.5µM* | ? | -4.3% | -5.9%
COC(=O)Cc1c(C)nc2nc(NCc3c(F)cccc3Cl)[nH]n2c1=O | -16.6% | 4.4% | 5.0% | 5.2% | -3.4% | -1.4%
COc1cc(NC(=O)c2ccccc2)ccc1NC(=O)c1cc2ccccc2o1 | 0.2% | . | 0.6% | 8.4% | -11.2% | -1.4%
COc1ccc(OC)c(NC(=O)c2cn(C)c(=O)c3cc(OC)c(OC)cc23)c1 | ? | -2.2% | -2.7% | -2.2% | 0.1% | -6.0%
SMILES | SMN2 splice enh | Luc counter | FLuc modulator | ELG1 genotoxic | NPC1 prom act | Rab9 prom act
COc1ccc(OCc2cc(C(=O)NCC(C)Oc3cccnc3)no2)c(Cl)c1 (stereo not drawn) | . | . | 15.1µM* | 6.1% | ? | ?
Cc1c(NC(=O)c2ccccc2NC(=O)c2ccccc2)cccc1C(=O)O | . | . | 16.9µM* | 1.7% | -0.4% | 4.4%
COc1ccc(C(=O)Nc2cc(OC)ccc2OC)cc1 | -1.6% | -5.7% | 23.9µM* | 3.0% | -1.8% | 17.2%
O=C(Nc1ccccn1)c1ccc2c(=O)n3c(nc2c1)CCCCC3 | . | . | 4.78µM* | ? | 1µM* | 0.562µM*
CC(C)(C)n1ncc2c(=O)n(Cc3c(F)ccc(Cl)c3Cl)cnc21 | . | . | 13.5µM* | . | . | .
Cc1nn(-c2ccc(Br)cc2)c(=O)c2ccccc12 | . | . | 8.49µM* | 22.5% | ? | 2.82µM*
CC/C(=N\NC(=S)Nc1ccc(OC)cc1)c1ccc(OC(F)F)cc1 | -13.2% | -0.2% | 3.7% | -1.2% | -2.4% | -8.2%
O=C1N(c2ccccc2)CCN1c1ccccc1 | . | . | 1.51µM* | ? | 0.501µM* | 1.12µM*
COc1ccccc1NC(=O)c1ccc(CSc2ncccn2)cc1 | . | -10.2% | 16.9µM* | 4.8% | -1.0% | -1.1%
CCCc1nnc(NC(=O)c2cc3ccccc3o2)s1 | . | . | 13.5µM* | 27.4% | 3.55µM* | 3.98µM*
COc1cc(/C=C(\C#N)C(=O)Nc2ccc3c(c2)OCCO3)ccc1O | . | . | 0.269µM* | 5.2% | -4.6% | 11.5%
C/C(=N\Nc1ccc2nncn2n1)c1ccco1 | . | . | -6.7% | 3.9% | -0.7% | 0.8%
Cc1cc(C(=O)COC(=O)C2=COCCO2)c(C)n1-c1cccc(F)c1 | . | . | 1.9µM* | ? | 1.41µM* | 0.562µM*
Cc1c(NS(C)(=O)=O)cccc1-c1nc2ccccc2s1 | . | . | 8.49µM* | . | . | .
CCc1ccc(C(=O)Nc2ccc3c(c2)n(C)c(=O)n3C)cc1 | . | . | 15.1µM* | 18.3µM* | -4.4% | ?
CC1=CC2=NC(=O)/C(=C\c3cc(C)n(-c4ccccc4F)c3C)C(=N)N2O1 | -6.2%[1.84 µM] | -2.6% | 6.01µM* | -1.9% | -0.6% | -4.0%
O=c1c2c3c(sc2nc2n1CCCC2)CCCCC3 | 3.3% | -6.2% | 23.9µM* | ? | 15.9% | 10.9%
Cc1cc(Cl)c(S(=O)(=O)N2CCN(c3ccc(F)cc3)CC2)cc1OCC(N)=O | -30.2% | -1.5% | -3.2% | -7.2% | -16.0% | -30.8%
COc1nc2ccc(C)cc2cc1-c1noc(-c2cccnc2)n1 | -11.5% | 0.6% | 0.2% | -5.4% | -1.8% | 1.4%
Cc1noc(C)c1C(=O)OCC(=O)Nc1cc(S(=O)(=O)N2CCOCC2)ccc1Cl | 9.7% | -7.4% | -1.5% | -1.8% | -0.2% | 1.1%
O=C(O)c1ccc(CSc2nnc(-c3ccc(Cl)cc3)o2)cc1 | . | . | 16.9µM* | 8.5% | -3.6% | -1.0%
CCOc1ccc(-c2cc(C(=O)N/N=C/c3cccnc3)c3ccccc3n2)cc1 | . | . | 0.379µM* | 15.7% | -9.1% | ?
Cc1ccc(S(=O)(=O)Nc2cccc(C(=O)N3CCOCC3)c2)cc1 | . | . | 0.1% | -0.4% | ? | -0.6%
Cc1ccc(NC(=O)c2ccc(Cn3cc(Cl)cn3)o2)c(C)c1 | . | . | -1.7% | -5.7% | 0.0% | -4.0%
CC(=O)c1ccc(NC(=O)CCn2cccn2)cc1 | . | . | 2.0% | . | . | .
CN(C)c1ccnc(Oc2ccc(C(C)(C)C)cc2)c1C#N | ? | 2.7% | ? | 3.9% | 9.7% | 25.3%
